Data reported in PubChem BioAssay (NCATS).
Inconclusive results are not listed. The source made the active and inactive calls. Unless noted, the call rests on the fitted dose curve; in most records, active means well fitted curve in the direction sought with a large enough effect; inconclusive means small, poorly fitted or top-dose-only effect, or another doubt; inactive means no such curve, though single readings can be large; an effect the other way counts as inactive or inconclusive.

How the values were obtained:
[1] = molecular target: Cytochrome P450 3A4 (Homo sapiens) (UniProt P08684); assay: qHTS Assay for Activators of Cytochrome P450 3A4 (AID 885); further: nearly all actives have a fitted effect of over 65% in size
Cytochrome P450 3A4 (Homo sapiens), sequence (P08684 whole entry, looked up): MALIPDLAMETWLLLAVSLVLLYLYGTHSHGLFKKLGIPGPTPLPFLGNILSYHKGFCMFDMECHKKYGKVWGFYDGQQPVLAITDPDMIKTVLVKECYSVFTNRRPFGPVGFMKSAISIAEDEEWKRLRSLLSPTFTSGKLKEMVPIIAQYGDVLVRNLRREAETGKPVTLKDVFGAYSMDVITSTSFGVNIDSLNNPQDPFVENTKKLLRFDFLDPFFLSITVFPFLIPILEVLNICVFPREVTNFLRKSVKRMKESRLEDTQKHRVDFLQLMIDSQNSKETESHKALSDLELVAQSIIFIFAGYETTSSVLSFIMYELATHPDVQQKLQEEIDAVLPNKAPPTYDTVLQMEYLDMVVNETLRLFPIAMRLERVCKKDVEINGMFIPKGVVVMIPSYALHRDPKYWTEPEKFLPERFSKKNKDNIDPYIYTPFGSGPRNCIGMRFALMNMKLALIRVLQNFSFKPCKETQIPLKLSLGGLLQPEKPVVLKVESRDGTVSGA
How it was run: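 Using 20nM recombinant human CYP3A4 in potassium phosphate (200mM), substrate Luciferin-PPXE at 25uM, luminescent luciferin detection followed a 60-min RT NADPH reaction; data scaled to 57 uM ketoconazole.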

[2] = qHTS Assay for Lipid Storage Modulators (AID 1519; calls by dose curve; further: potency means the concentration at half of the fitted maximal effect; on activity change, negative = inhibition: on the % scale 0 is the no-effect control and ±100 the full control effect); conditions: Drosophila S3 cells, BODIPY lipid droplet/cell ratio, laser cytometry, cells loaded with oleic acid; for activity change, negative = inhibition: at 57.5 µM (top of the series)
How it was run: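 Cells seeded at 5,000 per well were treated with compounds over a concentration series and loaded with oleic acid (400 uM, as added). Lipid droplet fluorescence (488 nm excitation, 500-530 nm channel) was read by laser-scanning cytometry and normalized to 20 uM Triacsin C.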

[3] = molecular target: Rap guanine nucleotide exchange factor 3 (Homo sapiens) (UniProt O95398); assay: Confirmatory qHTS for agonist of cAMP-regulated guanine nucleotide exchange factor 3 (EPAC1) (AID 1645881);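 further: EPAC1 catalysed release of BODIPY-GDP from Rap1B seen as fluorescence loss; 100% = effect of cAMP agonist control; nearly all actives have a fitted effect of over 75% in size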
Rap guanine nucleotide exchange factor 3 (Homo sapiens), sequence (O95398 whole entry, looked up): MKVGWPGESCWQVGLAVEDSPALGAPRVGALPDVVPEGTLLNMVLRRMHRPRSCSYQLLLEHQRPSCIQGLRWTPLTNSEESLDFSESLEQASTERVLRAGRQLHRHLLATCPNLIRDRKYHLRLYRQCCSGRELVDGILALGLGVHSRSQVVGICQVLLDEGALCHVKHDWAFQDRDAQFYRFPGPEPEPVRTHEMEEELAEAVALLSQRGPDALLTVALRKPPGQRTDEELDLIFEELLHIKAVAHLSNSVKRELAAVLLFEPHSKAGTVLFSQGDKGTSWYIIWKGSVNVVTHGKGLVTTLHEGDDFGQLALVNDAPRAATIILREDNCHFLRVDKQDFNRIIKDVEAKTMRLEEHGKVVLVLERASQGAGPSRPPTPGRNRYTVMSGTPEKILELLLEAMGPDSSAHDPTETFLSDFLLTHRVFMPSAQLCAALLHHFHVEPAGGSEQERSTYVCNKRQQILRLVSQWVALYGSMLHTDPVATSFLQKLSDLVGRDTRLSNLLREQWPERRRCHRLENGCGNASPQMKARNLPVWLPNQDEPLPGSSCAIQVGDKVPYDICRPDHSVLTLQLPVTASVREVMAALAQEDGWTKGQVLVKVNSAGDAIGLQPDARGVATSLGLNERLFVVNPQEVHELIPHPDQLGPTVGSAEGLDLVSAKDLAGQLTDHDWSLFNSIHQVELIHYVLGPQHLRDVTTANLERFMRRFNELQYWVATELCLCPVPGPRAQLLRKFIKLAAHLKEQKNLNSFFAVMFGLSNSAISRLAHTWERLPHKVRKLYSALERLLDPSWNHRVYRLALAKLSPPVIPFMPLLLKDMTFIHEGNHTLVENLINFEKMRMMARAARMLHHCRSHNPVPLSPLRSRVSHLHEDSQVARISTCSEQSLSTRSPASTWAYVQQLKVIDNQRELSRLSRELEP

[4] = molecular target: Rap guanine nucleotide exchange factor 4 (Homo sapiens) (UniProt Q8WZA2); assay: Confirmatory qHTS for agonist of cAMP-regulated guanine nucleotide exchange factor 4 (EPAC2) (AID 1645884);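 further: nucleotide exchange releases bodipy-GDP from Rap1 and this lowers its fluorescence; on the % scale 0 is the no-effect control and ±100 the full control effect; nearly all actives have a fitted effect of over 65% in size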
Rap guanine nucleotide exchange factor 4 (Homo sapiens), sequence (Q8WZA2 whole entry, looked up): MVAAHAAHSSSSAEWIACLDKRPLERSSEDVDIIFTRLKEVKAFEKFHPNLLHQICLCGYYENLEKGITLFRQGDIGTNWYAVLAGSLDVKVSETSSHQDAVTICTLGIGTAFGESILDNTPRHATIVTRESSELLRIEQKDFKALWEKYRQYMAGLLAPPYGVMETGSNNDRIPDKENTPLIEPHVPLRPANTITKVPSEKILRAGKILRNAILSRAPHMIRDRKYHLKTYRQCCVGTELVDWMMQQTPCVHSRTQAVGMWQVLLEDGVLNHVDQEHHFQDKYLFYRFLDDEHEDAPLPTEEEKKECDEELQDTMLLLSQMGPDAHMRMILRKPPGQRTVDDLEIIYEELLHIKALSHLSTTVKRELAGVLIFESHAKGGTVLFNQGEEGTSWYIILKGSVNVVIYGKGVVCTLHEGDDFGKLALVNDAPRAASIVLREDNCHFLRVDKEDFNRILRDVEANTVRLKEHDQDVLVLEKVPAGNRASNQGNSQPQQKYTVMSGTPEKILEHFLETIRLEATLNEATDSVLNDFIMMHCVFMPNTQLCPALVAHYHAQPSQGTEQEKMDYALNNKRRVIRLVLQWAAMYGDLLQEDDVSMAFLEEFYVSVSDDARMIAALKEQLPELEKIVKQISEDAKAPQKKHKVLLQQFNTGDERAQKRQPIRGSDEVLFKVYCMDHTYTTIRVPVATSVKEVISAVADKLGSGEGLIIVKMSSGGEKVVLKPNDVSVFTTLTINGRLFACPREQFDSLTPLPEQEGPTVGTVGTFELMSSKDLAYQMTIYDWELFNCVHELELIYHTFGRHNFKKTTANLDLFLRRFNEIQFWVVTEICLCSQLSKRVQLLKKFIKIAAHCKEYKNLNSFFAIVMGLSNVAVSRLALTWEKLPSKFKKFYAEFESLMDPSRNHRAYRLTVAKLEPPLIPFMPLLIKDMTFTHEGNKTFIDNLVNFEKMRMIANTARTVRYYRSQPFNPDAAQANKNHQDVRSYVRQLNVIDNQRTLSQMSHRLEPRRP

[5] = molecular target: Cytochrome P450 3A4 (Homo sapiens) (UniProt P08684); assay: qHTS Assay for Inhibitors and Substrates of Cytochrome P450 3A4 (AID 884); further: potency means the concentration at half of the fitted maximal effect; nearly all actives have a fitted effect of over 50% in size
How it was run: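 Luminescent readout of luciferin produced by CYP3A4 (20 nM) dealkylation of Luciferin-PPXE, 25 uM (its KM). NADPH-driven reaction ran 60 min at RT after 10 min compound preincubation; data scaled to 57 uM ketoconazole as 100% inhibition.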

[6] = Confirmation and Secondary Assay for Modulators of Hemoglobin Beta Chain Splicing at IVS2 654 locus (AID 910);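 further: HeLa cells stably carrying EGFP split by mutant beta-globin IVS2-654 intron; % of control where 0% means no effect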
How it was run: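 Readout: per-well total peak green fluorescence (488 nm ex, 500–520 nm em) from objects 5–250 µm, reflecting correct splicing of an EGFP-654 reporter. Compounds were applied for 2 days at 37 °C to overnight-plated HeLa EGFP-654 cells; controls were DMSO and 500 nM IVS2-654 PNA.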

[7] = Confirmation and Secondary Assay for Modulators of Hemoglobin Beta Chain Splicing at IVS2 705 locus (AID 930);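 further: HeLa cells stably expressing the EGFP-705 splicing reporter; GFP fluorescence per well restored by corrected splicing of the IVS2-705 intron in EGFP; % of control where 0% means no effect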
How it was run: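 HeLa cells stably carrying EGFP interrupted by mutant beta-globin intron 2 (IVS2-705) treated 2 days at 37C with compound; 500 nM antisense PNA as control. Correct splicing read as total peak GFP intensity per well by laser-scanning cytometry.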

[8] = molecular target: Rap guanine nucleotide exchange factor 4 (Homo sapiens) (UniProt Q8WZA2); assay: Confirmatory qHTS for antagonist of cAMP-regulated guanine nucleotide exchange factor 4 (EPAC2) (AID 1645885); further: potency means the concentration at half of the fitted maximal effect; nearly all actives have a fitted effect of over 25% in size
[9] = molecular target: DNA repair nuclease/redox regulator APEX1 (Homo sapiens) (UniProt P27695); assay: qHTS Validation Assay for Inhibitors of the Human Apurinic/apyrimidinic Endonuclease 1 (APE1) (AID 1705;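 further: TAMRA fluorescence gain over two minutes as APE1 cuts a quenched THF abasic duplex; on the % scale 0 is the no-effect control and ±100 the full control effect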)
How it was run: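 Read-out: TAMRA fluorescence (525 nm ex, 598 nm em) from cleavage of a quenched THF abasic-site duplex, 50 nM final; activity taken as intensity change between third and first of three reads 60 s apart.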

[10] = Counterscreen for APE1 Inhibitors: Fluorescent Dye Displacement Validation Assay (AID 1707);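 further: plate controls were ThO with dsDNA and no compound for no effect and ThO without dsDNA for full effect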
How it was run: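 Loss of Thiazole Orange fluorescence marks promiscuous DNA binders. The dye (250 nM) is mixed with 50 nM abasic-site dsDNA in pH7.5 Tris buffer containing MgCl2, then compounds are added and emission is read once.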

[11] = molecular target: Endonuclease 4 (Escherichia coli (strain K12)) (UniProt P0A6C1); assay: Counterscreen for APE1 Inhibitors: qHTS Validation Assay for Inhibitors of Endonuclease IV (AID 1708); further: on the % scale 0 is the no-effect control and ±100 the full control effect
How it was run: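 Incision of a double-stranded 50 nM TAMRA/BHQ-2 abasic substrate was followed kinetically (525/598 nm, reads every 60 s) after 15 min enzyme–compound preincubation with 2 nM EndoIV in pH 7.5 Tris buffer with MgCl2, DTT and Tween-20; concentration-response format.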

[12] = qHTS for differential inhibitors of proliferation of Plasmodium falciparum line 7G8 (AID 1815);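 further: potency means the concentration at half of the fitted maximal effect; parasite growth measured after three days of incubation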
[13] = qHTS for differential inhibitors of proliferation of Plasmodium falciparum line GB4 (AID 1816); conditions: Potency: Plasmodium falciparum GB4 proliferation inhibition;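 further: potency means the concentration at half of the fitted maximal effect; parasite growth measured after 72 h incubation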
[14] = qHTS for differential inhibitors of proliferation of Plasmodium falciparum line 3D7 (AID 1876); further: potency means the concentration at half of the fitted maximal effect
[15] = qHTS for differential inhibitors of proliferation of Plasmodium falciparum line D10 (AID 1877);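 further: potency means the concentration at half of the fitted maximal effect; parasites grown with compound for 72 h before DNA staining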
[16] = qHTS for differential inhibitors of proliferation of Plasmodium falciparum line Dd2 (AID 1882); conditions: Potency: Plasmodium falciparum Dd2 proliferation inhibition; further: potency means the concentration at half of the fitted maximal effect; nearly all actives have a fitted effect of over 65% in size
How it was run: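 SYBR Green DNA fluorescence (ex 485, em 535 nm) after overnight lysis quantifies parasite growth; compound exposure lasted 72 h at 37 C on infected red cells at 2.5% hematocrit, 0.3% parasitemia (final). Artemisinin 0.29 uM and vehicle wells define normalization.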

[17] = qHTS for differential inhibitors of proliferation of Plasmodium falciparum line W2 (AID 1883); conditions: Potency: Plasmodium falciparum W2 proliferation inhibition;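 further: potency means the concentration at half of the fitted maximal effect; parasites grown with compound for 72 h before lysis and staining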
[18] = qHTS for differential inhibitors of proliferation of Plasmodium falciparum line HB3 (AID 1886); conditions: Potency: Plasmodium falciparum HB3 proliferation inhibition;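 further: potency means the concentration at half of the fitted maximal effect; parasites grown with compound for 72 h before SYBR Green readout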
[19] = molecular target: Ferritin light chain (Equus caballus) (UniProt P02791); assay: qHTS Validation Assay for Identification of Novel General Anesthetics (AID 2323); further: on the % scale 0 is the no-effect control and ±100 the full control effect
Ferritin light chain (Equus caballus), sequence (P02791 2-175 limits assumed): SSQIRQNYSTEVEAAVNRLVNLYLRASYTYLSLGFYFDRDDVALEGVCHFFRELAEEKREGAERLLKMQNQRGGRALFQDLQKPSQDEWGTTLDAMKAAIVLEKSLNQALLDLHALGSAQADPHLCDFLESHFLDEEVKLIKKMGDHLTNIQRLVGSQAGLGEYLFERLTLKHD
How it was run: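 10 uM horse-spleen apoferritin + 1-AMA (50% saturated, PBS); cpd pin-transferred, 10 min RT. Ex 380/Em 535 nm endpoint. Activity normalized between free 1-AMA and 1-AMA/apoferritin; 4-parameter Hill fit of concentration-response.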

[20] = molecular target: ATP-dependent DNA helicase Q1 (Homo sapiens) (UniProt P46063); assay: qHTS Validation Assay for Inhibitors of RecQ-Like Dna Helicase 1 (RECQ1) (AID 2353);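 further: plate controls were DMSO vehicle for no effect and enzyme-free control for full effect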
How it was run: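 RECQ1T1 50 nM; forked duplex (20 bp + 30-nt ss tails) 200 nM, ATP 2 mM final; pH 8.0, 2 mM MgCl2, 2.5 ug/ml poly(dI-dC); 15 min compound preincubation; discontinuous kinetic read over 2 h at RT.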

[21] = Validation screen for small molecules that induce DNA re-replication in MCF 10A normal breast cells (AID 463097); further: 0% is about no effect; nearly all actives have a fitted effect of over 60% in size
How it was run: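 250 MCF 10A cells/well; compound pin-transferred; 48 hr, 37 C, 5% CO2; Hoechst 40 min; imaged 405/500-530 nm. Hits = more high-intensity nuclei.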

[22] = Quantitative high throughput screen for delayed death inhibitors of the malarial parasite plastid, 96 hour incubation (AID 488745); further: potency means the concentration at half of the fitted maximal effect; nearly all actives have a fitted effect of over 70% in size
How it was run: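 Readout is firefly luciferase luminescence from an integrated reporter in P. falciparum; lower signal marks inhibited growth. Cultures at 2% hematocrit and 0.1% parasitemia were treated with compound across two generations (96 h, 37 C, 5% CO2).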

[23] = Quantitative high throughput screen for delayed death inhibitors of the malarial parasite plastid, 48 hour incubation (AID 488752); further: potency means the concentration at half of the fitted maximal effect; nearly all actives have a fitted effect of over 65% in size
How it was run: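 First, compound was pinned into RPMI 1640 medium containing 0.5% Albumax. Next, reporter-parasite-infected erythrocytes were added to 2% hematocrit and 0.1% parasitemia. After 48 h at 37 C under 5% CO2, luciferase detection reagent was added and luminescence read.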

[24] = molecular target: M-phase phosphoprotein 8 (Homo sapiens) (UniProt Q99549); assay: qHTS Validation Assay for Inhibitors for MPP8 Chromodomain Interactions with Methylated Histone Tails (AID 488949);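 further: AlphaScreen signal from MPP8 chromodomain bound to biotinylated H3K9me3 peptide; top concentration of the series differs between compounds; on the % scale 0 is the no-effect control and ±100 the full control effect; nearly all actives have a fitted effect of over 55% in size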
M-phase phosphoprotein 8 (Homo sapiens), sequence (Q99549 whole entry, looked up): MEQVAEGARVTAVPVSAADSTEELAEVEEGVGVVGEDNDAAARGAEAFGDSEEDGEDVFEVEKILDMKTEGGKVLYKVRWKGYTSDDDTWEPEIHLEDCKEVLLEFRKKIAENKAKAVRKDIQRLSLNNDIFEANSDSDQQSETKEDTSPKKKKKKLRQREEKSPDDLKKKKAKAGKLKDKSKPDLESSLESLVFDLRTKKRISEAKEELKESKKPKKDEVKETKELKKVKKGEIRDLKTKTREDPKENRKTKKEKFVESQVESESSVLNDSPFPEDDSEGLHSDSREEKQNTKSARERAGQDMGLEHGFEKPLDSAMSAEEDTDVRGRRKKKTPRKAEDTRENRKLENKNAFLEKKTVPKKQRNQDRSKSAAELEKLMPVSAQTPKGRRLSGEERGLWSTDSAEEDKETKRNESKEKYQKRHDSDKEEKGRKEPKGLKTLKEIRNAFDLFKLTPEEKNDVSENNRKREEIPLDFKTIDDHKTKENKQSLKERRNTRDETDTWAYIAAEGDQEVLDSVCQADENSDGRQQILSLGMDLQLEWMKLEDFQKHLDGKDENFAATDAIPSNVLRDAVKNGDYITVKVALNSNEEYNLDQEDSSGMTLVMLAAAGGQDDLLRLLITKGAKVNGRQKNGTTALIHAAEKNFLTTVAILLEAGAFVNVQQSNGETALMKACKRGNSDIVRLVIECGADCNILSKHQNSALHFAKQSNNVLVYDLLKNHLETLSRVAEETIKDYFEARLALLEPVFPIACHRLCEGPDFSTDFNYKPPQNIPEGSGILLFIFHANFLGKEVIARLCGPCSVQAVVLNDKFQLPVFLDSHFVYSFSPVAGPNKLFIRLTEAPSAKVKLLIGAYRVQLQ
How it was run: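 AlphaScreen read-out: streptavidin donor and nickel chelate acceptor beads (final 10 ug/mL), 30 min in the dark at RT. Complex of 50 nM MPP8 and 50 nM b-H3(1-18)K9me3 peptide had been exposed to compounds for 30 min beforehand.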

[25] = molecular target: Transient receptor potential cation channel subfamily V member 1 (Homo sapiens) (UniProt Q8NER1); assay: HTS Assay for Compounds that Act as Enhancers of the Vanilloid Receptor 1 (AID 488979); further: 0% is about no effect
How it was run: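 Calcium influx kinetics via Fluo-8 (480/520 nm) in TRPV1-expressing cells, 2000/well cultured overnight at 35.5C. Compound-alone read 3 min (agonist phase), followed by EC20 capsaicin challenge for 2 min (enhancer phase).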

[26] = molecular target: Thyrotropin-releasing hormone receptor (Homo sapiens) (UniProt P34981); assay: qHTS for Small Molecule Agonists and Allosteric Enhancers of Human TRH Receptor: Validation Screen for Agonists (AID 493127;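 active means calcium activation more than 3 SD above the typical response in the agonist read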;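 further: intracellular calcium rise by fluo-8 fluorescence before TRH EC20 addition; 0% is about no effect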); conditions: TRH receptor agonist cell assay; at 2 µM; stronger effect = higher value
Thyrotropin-releasing hormone receptor (Homo sapiens), sequence (P34981 whole entry, looked up): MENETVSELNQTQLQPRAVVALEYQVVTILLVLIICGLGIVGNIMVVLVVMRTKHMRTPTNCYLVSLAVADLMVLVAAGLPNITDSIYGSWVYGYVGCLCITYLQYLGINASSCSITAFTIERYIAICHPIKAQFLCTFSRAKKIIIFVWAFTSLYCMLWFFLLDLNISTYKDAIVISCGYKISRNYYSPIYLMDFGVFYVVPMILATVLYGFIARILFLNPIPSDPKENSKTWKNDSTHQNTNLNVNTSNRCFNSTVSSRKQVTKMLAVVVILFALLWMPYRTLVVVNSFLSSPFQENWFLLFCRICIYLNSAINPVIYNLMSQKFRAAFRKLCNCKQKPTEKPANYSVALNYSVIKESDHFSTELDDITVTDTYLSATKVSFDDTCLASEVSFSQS
How it was run: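 Compounds are added by online pintool to dye-loaded TRHR cells while fluorescence is recorded every second. A rise in calcium signal during the agonist read marks activation; a later 10 nM TRH addition (EC20) serves the separate enhancer mode.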

[27] = molecular target: Galactokinase (Homo sapiens) (UniProt P51570); assay: qHTS Validation Assay for Inhibitors of Human Galactokinase (GALK) (AID 493189); further: 0% is about no effect
How it was run: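 Luminescence from leftover ATP (Kinase-Glo Plus, 10 min) served as read-out after a 1 h room-temperature reaction of 5 nM GALK, 100 uM galactose and 35 uM ATP at pH8.0.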

[28] = Validation screen for small molecules that induce DNA re-replication in SW480 colon adenocarcinoma cells (AID 504364); further: 0% is about no effect
How it was run: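 Image-based qHTS: compounds were incubated with SW480 cells for 48 hr, nuclei stained with Hoechst, and per-nucleus fluorescence intensity scanned to flag cells with excess DNA content.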

[29] = molecular target: Voltage-gated inwardly rectifying potassium channel KCNH2 (Homo sapiens) (UniProt Q12809); assay: qHTS Assay for Small Molecule Inhibitors of the Human hERG Channel Activity (AID 588834);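 further: top concentration of the series differs between compounds; on the % scale 0 is the no-effect control and ±100 the full control effect; lower thallium flux fluorescence means stronger hERG block; nearly all actives have a fitted effect of over 50% in size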
Voltage-gated inwardly rectifying potassium channel KCNH2 (Homo sapiens), sequence (Q12809 whole entry, looked up): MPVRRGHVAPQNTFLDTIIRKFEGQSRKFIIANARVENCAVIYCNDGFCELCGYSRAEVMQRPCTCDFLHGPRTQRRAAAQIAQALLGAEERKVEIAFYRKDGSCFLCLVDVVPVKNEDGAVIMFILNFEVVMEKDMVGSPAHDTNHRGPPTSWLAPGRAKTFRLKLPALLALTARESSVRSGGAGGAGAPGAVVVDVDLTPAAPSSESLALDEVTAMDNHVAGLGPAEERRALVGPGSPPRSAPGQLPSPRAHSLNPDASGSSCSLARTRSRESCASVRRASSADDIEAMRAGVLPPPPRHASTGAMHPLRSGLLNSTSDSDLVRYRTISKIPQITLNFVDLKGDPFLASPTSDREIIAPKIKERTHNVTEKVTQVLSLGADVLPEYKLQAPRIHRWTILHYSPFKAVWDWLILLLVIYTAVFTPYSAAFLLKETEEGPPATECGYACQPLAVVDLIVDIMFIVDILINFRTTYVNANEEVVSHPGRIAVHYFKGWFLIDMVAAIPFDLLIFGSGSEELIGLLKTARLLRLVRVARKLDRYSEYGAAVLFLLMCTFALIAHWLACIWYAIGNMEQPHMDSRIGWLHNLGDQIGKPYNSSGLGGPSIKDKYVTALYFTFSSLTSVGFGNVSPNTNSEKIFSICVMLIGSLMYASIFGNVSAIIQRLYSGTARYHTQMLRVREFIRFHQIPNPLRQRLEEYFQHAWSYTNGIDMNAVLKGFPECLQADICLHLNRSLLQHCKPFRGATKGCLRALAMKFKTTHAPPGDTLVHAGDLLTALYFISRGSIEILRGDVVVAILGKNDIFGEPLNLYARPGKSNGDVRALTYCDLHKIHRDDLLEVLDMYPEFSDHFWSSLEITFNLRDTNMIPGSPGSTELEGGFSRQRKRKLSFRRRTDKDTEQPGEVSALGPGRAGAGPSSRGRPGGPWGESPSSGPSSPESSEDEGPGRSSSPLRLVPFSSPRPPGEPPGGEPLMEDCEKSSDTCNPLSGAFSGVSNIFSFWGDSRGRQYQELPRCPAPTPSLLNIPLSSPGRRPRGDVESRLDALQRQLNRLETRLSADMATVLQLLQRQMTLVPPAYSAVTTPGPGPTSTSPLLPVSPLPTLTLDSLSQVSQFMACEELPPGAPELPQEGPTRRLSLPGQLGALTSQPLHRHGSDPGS
How it was run: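 Thallium-flux (FluxOR) read-out on FDSS: fluorescence read 10 s before and 2 min after stimulation buffer. hERG-BacMam-transduced U2OS cells, compound exposure about 10 min. AC50 by standard Hill equation.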

[30] = measured here: cell count channel max response
[31] = measured here: lipid channel max response

COC(=O)[C@@H]1C2CC3c4[nH]c5cc(OC)ccc5c4CCN3CC2C[C@H](OC(=O)c2cc(OC)c(OC)c(OC)c2)C1OC (stereo not given in full)
-5.55%: max response [2, 31]
3.77%: max response [2, 30]
inactive: Potency [1] | activity change, negative = inhibition [2] -8.88% | Potency [3] | Potency [4]

CC(=O)OC1c2c(ccc3ccc(=O)oc23)OC(C)(C)C1OC(=O)CC(C)C (stereo not given)
-91.6%: max response [2, 31]
active: Potency [5] 20 µM | Potency [2] 25.1 µM | Potency [8] 44.1 µM
-23.2%: max response [2, 30]
inactive: Potency [1] | Potency [6] | outcome [7] | Potency [3] | Potency [4]

CCCC1O[C@@H]2C[C@H]3[C@@H]4CCC5=CC(=O)C=C[C@]5(C)C4[C@@H](O)C[C@]3(C)[C@]2(C(=O)CO)O1 (stereo not given in full)
active: Potency [12] 2.24 µM | Potency [13] 3.16 µM | Potency [14] 2.51 µM | Potency [15] 11.2 µM | Potency [16] 5.01 µM | Potency [17] 2.51 µM | Potency [18] 5.01 µM | Potency [22] 2.94 µM | Potency [23] 10.4 µM
-19.5%: max response [2, 31]
-19.9%: max response [2, 30]
inactive: activity change, negative = inhibition [2] 0.423% | outcome [9] | outcome [10] | outcome [11] | outcome [19] | outcome [20] | outcome [21] | Potency [24] | outcome [25] | activation [26] 2.06% | outcome [27] | outcome [28] | Potency [29]
